Over roughly 8,300 sequences, “log2 fold change of degron read counts, EGFP-low vs EGFP+ sorted cells (limma voom), compound-induced degradation” has its median near -1.1; the highest 2% begin near 3.2. This is one part of a sample in which the highest values are shown more often than they occur.
Target: T1, CRBN, Q96SW2
T1 chain: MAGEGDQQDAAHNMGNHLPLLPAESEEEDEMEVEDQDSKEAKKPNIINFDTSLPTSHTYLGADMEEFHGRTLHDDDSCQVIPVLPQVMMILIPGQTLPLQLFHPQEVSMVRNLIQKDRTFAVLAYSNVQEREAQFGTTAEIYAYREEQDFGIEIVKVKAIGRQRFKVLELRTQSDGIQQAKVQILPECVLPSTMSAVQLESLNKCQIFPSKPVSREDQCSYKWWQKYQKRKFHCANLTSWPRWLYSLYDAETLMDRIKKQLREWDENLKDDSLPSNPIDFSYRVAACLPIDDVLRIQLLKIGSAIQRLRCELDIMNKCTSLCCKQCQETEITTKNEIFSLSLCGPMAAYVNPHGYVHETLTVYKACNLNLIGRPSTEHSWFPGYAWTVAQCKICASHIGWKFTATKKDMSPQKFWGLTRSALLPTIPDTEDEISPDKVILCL
Experiment: log2 fold change of degron read counts, EGFP-low vs EGFP+ sorted cells (limma voom), compound-induced degradation; higher = more compound-induced degradation of the degron-EGFP fusion; degrons are variants of IKZF1/3 zinc finger 2; compound dose not given here
Details: Jurkat, 18 h

[1] = compound: compound 19 (5-tert-butyl-thalidomide)
[2] = compound: compound 22 (5-morpholino-thalidomide)
[3] = compound: compound 33 (diphenyl IMiD analogue)
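Note: pooled lentiviral library of zinc finger degron-EGFP fusions in mCherry-positive Jurkat cells, FACS-sorted after compound exposure, with degron abundance counted by next-generation sequencing.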

B1: 46F_47Q_49P_50I_52G_53R_54G_55F_67L_, Q9UKT9 (peptide)
chain: FQCPICGRGFTQKGNLLRHIKL
[1]
  log2 fold change of degron read counts: -0.816
[2]
  log2 fold change of degron read counts: -0.908
[3]
  log2 fold change of degron read counts: -0.112
compound: thalidomide
  log2 fold change of degron read counts: 1.8

B2: 46F_47Q_49E_50I_52G_53A_54V_55F_67L_, Q9UKT9 (peptide)
chain: FQCEICGAVFTQKGNLLRHIKL
[1]
  log2 fold change of degron read counts: 0.132
[2]
  log2 fold change of degron read counts: 2.71
[3]
  log2 fold change of degron read counts: 2.34
compound: thalidomide
  log2 fold change of degron read counts: 3.22

B3: 46F_47G_49D_50Q_52G_53A_54W_55F_67L_, Q9UKT9 (peptide)
chain: FGCDQCGAWFTQKGNLLRHIKL
[1]
  log2 fold change of degron read counts: -2.44
[2]
  log2 fold change of degron read counts: -2.82
[3]
  log2 fold change of degron read counts: -1.38
compound: thalidomide
  log2 fold change of degron read counts: -2.3

B4: 46F_47M_49E_50I_52G_53H_54Q_55F_67L_, Q9UKT9 (peptide)
chain: FMCEICGHQFTQKGNLLRHIKL
[1]
  log2 fold change of degron read counts: -3.75
[2]
  log2 fold change of degron read counts: -3.29
[3]
  log2 fold change of degron read counts: -1.95
compound: thalidomide
  log2 fold change of degron read counts: -1.87

B5: 46F_47C_49N_50Q_52G_53R_54V_55F_67L_, Q9UKT9 (peptide)
chain: FCCNQCGRVFTQKGNLLRHIKL
[1]
  log2 fold change of degron read counts: -2.29
[2]
  log2 fold change of degron read counts: -2.57
[3]
  log2 fold change of degron read counts: -2.1
compound: thalidomide
  log2 fold change of degron read counts: -2.12

B6: 46F_47L_49N_50Q_52G_53R_54C_55F_67L_, Q9UKT9 (peptide)
chain: FLCNQCGRCFTQKGNLLRHIKL
[1]
  log2 fold change of degron read counts: -1.41
[2]
  log2 fold change of degron read counts: -1.61
[3]
  log2 fold change of degron read counts: -3.08
compound: thalidomide
  log2 fold change of degron read counts: -2.11

B7: 46F_47V_49P_50Q_52G_53A_54I_55F_67L_, Q9UKT9 (peptide)
chain: FVCPQCGAIFTQKGNLLRHIKL
[1]
  log2 fold change of degron read counts: -2.01
[2]
  log2 fold change of degron read counts: -1.63
[3]
  log2 fold change of degron read counts: -0.464
compound: thalidomide
  log2 fold change of degron read counts: -0.946

B8: 46F_47Q_49P_50I_52G_53A_54S_55F_67L_, Q9UKT9 (peptide)
chain: FQCPICGASFTQKGNLLRHIKL
[1]
  log2 fold change of degron read counts: 2.55
[2]
  log2 fold change of degron read counts: 2.88
[3]
  log2 fold change of degron read counts: 2.76
compound: thalidomide
  log2 fold change of degron read counts: 3.79

B9: 46F_47E_49D_50I_52G_53A_54S_55F_67L_, Q9UKT9 (peptide)
chain: FECDICGASFTQKGNLLRHIKL
[1]
  log2 fold change of degron read counts: 0.774
[2]
  log2 fold change of degron read counts: -2.24
[3]
  log2 fold change of degron read counts: -0.436
compound: thalidomide
  log2 fold change of degron read counts: -0.0103

B10: 46F_47D_49P_50I_52G_53A_54S_55F_67L_, Q9UKT9 (peptide)
chain: FDCPICGASFTQKGNLLRHIKL
[1]
  log2 fold change of degron read counts: 3.04
[2]
  log2 fold change of degron read counts: 1.06
[3]
  log2 fold change of degron read counts: 1.22
compound: thalidomide
  log2 fold change of degron read counts: 1.9

B11: 46F_47Q_49D_50I_52G_53A_54S_55F_67L_, Q9UKT9 (peptide)
chain: FQCDICGASFTQKGNLLRHIKL
[1]
  log2 fold change of degron read counts: 1.07
[2]
  log2 fold change of degron read counts: 1.92
[3]
  log2 fold change of degron read counts: 1.15
compound: thalidomide
  log2 fold change of degron read counts: 2.99

B12: 46F_47Y_49P_50I_52G_53A_54S_55F_67L_, Q9UKT9 (peptide)
chain: FYCPICGASFTQKGNLLRHIKL
[1]
  log2 fold change of degron read counts: 3.25
[2]
  log2 fold change of degron read counts: 3.43
[3]
  log2 fold change of degron read counts: 2.54
compound: thalidomide
  log2 fold change of degron read counts: 1.24

B13: 46F_47W_49P_50I_52G_53A_54S_55F_67L_, Q9UKT9 (peptide)
chain: FWCPICGASFTQKGNLLRHIKL
[1]
  log2 fold change of degron read counts: 3.29
[2]
  log2 fold change of degron read counts: 3.64
[3]
  log2 fold change of degron read counts: 2.28
compound: thalidomide
  log2 fold change of degron read counts: 1.35

B14: 46F_47L_49P_50I_52G_53A_54S_55F_67L_, Q9UKT9 (peptide)
chain: FLCPICGASFTQKGNLLRHIKL
[1]
  log2 fold change of degron read counts: 1.51
[2]
  log2 fold change of degron read counts: 0.569
[3]
  log2 fold change of degron read counts: 1.64
compound: thalidomide
  log2 fold change of degron read counts: 1.57

B15: 46F_47N_49P_50I_52G_53A_54S_55F_67L_, Q9UKT9 (peptide)
chain: FNCPICGASFTQKGNLLRHIKL
[1]
  log2 fold change of degron read counts: 2.84
[2]
  log2 fold change of degron read counts: 1.58
[3]
  log2 fold change of degron read counts: 1.33
compound: thalidomide
  log2 fold change of degron read counts: 0.876

B16: 46F_47K_49P_50I_52G_53A_54S_55F_67L_, Q9UKT9 (peptide)
chain: FKCPICGASFTQKGNLLRHIKL
[1]
  log2 fold change of degron read counts: 1.49
[2]
  log2 fold change of degron read counts: -0.57
[3]
  log2 fold change of degron read counts: -1.45
compound: thalidomide
  log2 fold change of degron read counts: 0.422

B17: 46F_47C_49D_50I_52G_53A_54S_55F_67L_, Q9UKT9 (peptide)
chain: FCCDICGASFTQKGNLLRHIKL
[1]
  log2 fold change of degron read counts: 2.32
[2]
  log2 fold change of degron read counts: 1.84
[3]
  log2 fold change of degron read counts: 0.871
compound: thalidomide
  log2 fold change of degron read counts: 0.402

B18: 46F_47W_49D_50I_52G_53A_54S_55F_67L_, Q9UKT9 (peptide)
chain: FWCDICGASFTQKGNLLRHIKL
[1]
  log2 fold change of degron read counts: 3.28
[2]
  log2 fold change of degron read counts: 3.69
[3]
  log2 fold change of degron read counts: 1.52
compound: thalidomide
  log2 fold change of degron read counts: -0.347

B19: 46F_47A_49N_50Q_52G_53H_54Q_55F_67L_, Q9UKT9 (peptide)
chain: FACNQCGHQFTQKGNLLRHIKL
[1]
  log2 fold change of degron read counts: -2.48
[2]
  log2 fold change of degron read counts: -3.06
[3]
  log2 fold change of degron read counts: -3.27
compound: thalidomide
  log2 fold change of degron read counts: -2.92

B20: 46F_47R_49N_50V_52G_53A_54Q_55F_67L_, Q9UKT9 (peptide)
chain: FRCNVCGAQFTQKGNLLRHIKL
[1]
  log2 fold change of degron read counts: -1.54
[2]
  log2 fold change of degron read counts: -1.19
[3]
  log2 fold change of degron read counts: -0.656
compound: thalidomide
  log2 fold change of degron read counts: -0.561

B21: 46F_47N_49P_50I_52G_53H_54Y_55F_67L_, Q9UKT9 (peptide)
chain: FNCPICGHYFTQKGNLLRHIKL
[1]
  log2 fold change of degron read counts: -1.6
[2]
  log2 fold change of degron read counts: -1.7
[3]
  log2 fold change of degron read counts: -1.47
compound: thalidomide
  log2 fold change of degron read counts: -1.44

B22: 46F_47F_49S_50V_52G_53H_54K_55F_67L_, Q9UKT9 (peptide)
chain: FFCSVCGHKFTQKGNLLRHIKL
[1]
  log2 fold change of degron read counts: -1.05
[2]
  log2 fold change of degron read counts: -2.36
[3]
  log2 fold change of degron read counts: -2.5
compound: thalidomide
  log2 fold change of degron read counts: -2.6

B23: 46F_47C_49S_50V_52G_53H_54V_55F_67L_, Q9UKT9 (peptide)
chain: FCCSVCGHVFTQKGNLLRHIKL
[1]
  log2 fold change of degron read counts: -1.81
[2]
  log2 fold change of degron read counts: -2.39
[3]
  log2 fold change of degron read counts: -2.47
compound: thalidomide
  log2 fold change of degron read counts: -2.11

B24: 46F_47H_49P_50I_52G_53A_54S_55F_67L_, Q9UKT9 (peptide)
chain: FHCPICGASFTQKGNLLRHIKL
[1]
  log2 fold change of degron read counts: 2.77
[2]
  log2 fold change of degron read counts: 2.54
[3]
  log2 fold change of degron read counts: 2.08
compound: thalidomide
  log2 fold change of degron read counts: 0.926

B25: 46F_47T_49P_50I_52G_53A_54S_55F_67L_, Q9UKT9 (peptide)
chain: FTCPICGASFTQKGNLLRHIKL
[1]
  log2 fold change of degron read counts: 2.17
[2]
  log2 fold change of degron read counts: 3.02
[3]
  log2 fold change of degron read counts: 2.88
compound: thalidomide
  log2 fold change of degron read counts: 3.23

B26: 46F_47F_49P_50I_52G_53A_54S_55F_67L_, Q9UKT9 (peptide)
chain: FFCPICGASFTQKGNLLRHIKL
[1]
  log2 fold change of degron read counts: 3.26
[2]
  log2 fold change of degron read counts: 3.18
[3]
  log2 fold change of degron read counts: 2.18
compound: thalidomide
  log2 fold change of degron read counts: 1.74

B27: 46F_47G_49P_50I_52G_53A_54S_55F_67L_, Q9UKT9 (peptide)
chain: FGCPICGASFTQKGNLLRHIKL
[1]
  log2 fold change of degron read counts: 3.27
[2]
  log2 fold change of degron read counts: 2.28
[3]
  log2 fold change of degron read counts: 2.49
compound: thalidomide
  log2 fold change of degron read counts: 1.31

B28: 46F_47F_49N_50I_52G_53A_54S_55F_67L_, Q9UKT9 (peptide)
chain: FFCNICGASFTQKGNLLRHIKL
[1]
  log2 fold change of degron read counts: 2.16
[2]
  log2 fold change of degron read counts: 2.55
[3]
  log2 fold change of degron read counts: 1.2
compound: thalidomide
  log2 fold change of degron read counts: -0.157

From the supplement of paper PMC12645437, “Orthogonal IMiD-Degron Pairs Induce Selective Protein Degradation in Cells” (ACS Chemical Biology, 2025)
